Common to all, as to set-up: scale not given: direction of the effect not stated beside the values
Assay [1] concerns the target Protein translocase subunit SecA (Escherichia coli (strain K12)) (UniProt P10408). Description: Assay to Identify E. coli SecA ATPase Inhibitors. It is filed as functional. The following applies: 30 µM.
Assay [2] addresses T1, Ubiquitin-activating enzyme e1, putative (Leishmania donovani (strain BPK282A1)) (UniProt E9BSI1).
T1 sequence (whole entry): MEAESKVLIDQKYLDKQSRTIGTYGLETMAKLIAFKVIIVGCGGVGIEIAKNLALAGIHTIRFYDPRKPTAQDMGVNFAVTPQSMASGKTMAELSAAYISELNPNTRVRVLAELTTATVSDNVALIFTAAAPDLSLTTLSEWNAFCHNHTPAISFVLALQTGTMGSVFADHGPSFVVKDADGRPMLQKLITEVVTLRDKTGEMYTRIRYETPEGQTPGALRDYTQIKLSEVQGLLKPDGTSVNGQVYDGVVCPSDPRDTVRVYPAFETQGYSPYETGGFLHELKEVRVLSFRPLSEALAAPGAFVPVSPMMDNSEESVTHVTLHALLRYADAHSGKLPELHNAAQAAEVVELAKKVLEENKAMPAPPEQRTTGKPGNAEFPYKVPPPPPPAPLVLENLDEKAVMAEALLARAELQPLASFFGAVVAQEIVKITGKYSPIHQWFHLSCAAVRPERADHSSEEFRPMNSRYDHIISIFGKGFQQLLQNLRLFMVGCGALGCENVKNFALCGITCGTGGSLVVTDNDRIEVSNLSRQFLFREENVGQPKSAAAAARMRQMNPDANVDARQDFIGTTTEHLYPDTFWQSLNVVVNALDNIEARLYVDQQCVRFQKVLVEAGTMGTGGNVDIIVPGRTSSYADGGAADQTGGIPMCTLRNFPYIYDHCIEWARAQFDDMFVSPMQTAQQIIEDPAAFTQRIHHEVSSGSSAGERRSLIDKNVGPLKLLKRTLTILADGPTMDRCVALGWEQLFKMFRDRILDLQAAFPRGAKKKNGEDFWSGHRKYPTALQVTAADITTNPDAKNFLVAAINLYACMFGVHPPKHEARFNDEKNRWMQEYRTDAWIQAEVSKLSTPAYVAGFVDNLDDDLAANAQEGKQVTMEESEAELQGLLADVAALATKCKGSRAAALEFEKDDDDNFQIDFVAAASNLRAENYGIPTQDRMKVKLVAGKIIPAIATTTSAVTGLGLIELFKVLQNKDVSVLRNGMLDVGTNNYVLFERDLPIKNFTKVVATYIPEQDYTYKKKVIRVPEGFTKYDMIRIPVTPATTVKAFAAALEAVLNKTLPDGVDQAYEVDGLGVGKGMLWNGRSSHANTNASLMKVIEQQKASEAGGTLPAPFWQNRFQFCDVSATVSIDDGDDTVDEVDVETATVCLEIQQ
Kind of assay: Leishmania donovani Ubiquitin Activating Enzyme (LdE1). In kind it is functional. The settings on record: 30 µM.

In assay [3] the target is AMP-activated protein kinase, AMPK (Homo sapiens) (UniProt P54646+O43741+P54619+Q9UGJ0+Q9Y478+Q13131+Q9UGI9). Description: AMP-dependent Kinase enzyme assay. An in vitro enzyme assay that detects ADP turnover that is directly proportional to AMPK activity. This uses naive AMPK that is activated during the assay with MK-8722. In kind it is functional. The following applies: 30 µM.

Assay [4] deals with Sialic acid-binding Ig-like lectin 9 (Homo sapiens) (UniProt Q9Y336). Kind of assay: Hs-Siglec9 ALPHAscreen SOP 20170721. The following applies: 10 µM. On the technique in general: In Alpha technology, singlet oxygen from a donor bead excites a nearby acceptor bead.
The subject of another assay is Trypanosoma cruzi. Kind of assay: Trypanosoma cruzi phosphomannomutase and mannose-1-phosphate guanylyltransferase assay. It is filed as functional. The settings on record: 10 µM.
In assay [5] the target is T2, Arginase-2, mitochondrial (Homo sapiens) (UniProt P78540).
T2 sequence (whole entry): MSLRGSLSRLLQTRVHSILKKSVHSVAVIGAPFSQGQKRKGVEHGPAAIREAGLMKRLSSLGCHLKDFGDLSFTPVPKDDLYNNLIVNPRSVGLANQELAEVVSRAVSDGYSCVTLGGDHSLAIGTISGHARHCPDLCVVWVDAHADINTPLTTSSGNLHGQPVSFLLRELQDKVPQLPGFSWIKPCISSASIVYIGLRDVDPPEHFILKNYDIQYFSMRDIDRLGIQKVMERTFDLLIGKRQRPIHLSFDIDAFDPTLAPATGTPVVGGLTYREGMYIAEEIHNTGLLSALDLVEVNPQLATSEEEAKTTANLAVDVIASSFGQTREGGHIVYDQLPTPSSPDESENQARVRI
Kind of assay: in vitro enzyme assay to detect the production of urea directly proportional to the activity of Arginase II. Note: in the data most compounds retested in dose-response had high values. In kind it is functional. The following applies: 33.3 µM.

Assay [6] deals with T3, Proteasome subunit beta (Trypanosoma cruzi) (UniProt O96673).
T3 sequence (whole entry): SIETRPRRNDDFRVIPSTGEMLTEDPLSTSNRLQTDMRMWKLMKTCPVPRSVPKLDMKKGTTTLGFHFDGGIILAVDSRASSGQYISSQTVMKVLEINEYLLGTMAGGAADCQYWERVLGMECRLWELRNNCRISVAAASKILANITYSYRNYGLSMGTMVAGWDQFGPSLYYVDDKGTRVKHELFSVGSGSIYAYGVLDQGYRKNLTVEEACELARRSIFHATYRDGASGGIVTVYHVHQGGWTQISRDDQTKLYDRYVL
Description: Trypanosoma cruzi proteasome chymotrypsin-like activity (TcProtChymo) assay. Note: in the data most compounds retested in dose-response had high values. In kind it is functional. The settings on record: 9.37 µM.

The species named for a further assay is Homo sapiens. Description: To identify inhibition of the IFN signalling (Jak-Stat) pathway via expression of an eGFP reporter gene under the control of an IFN-stimulated response element (ISRE) containing MxA promoter. It is filed as functional. The following applies: 30 µM. A general note: A reporter such as luciferase makes a cellular process visible.
Assay [7] has as its target T4, Tyrosyl-tRNA synthetase, putative (Trypanosoma cruzi (strain CL Brener)) (UniProt Q4DSP6).
T4 sequence (whole entry): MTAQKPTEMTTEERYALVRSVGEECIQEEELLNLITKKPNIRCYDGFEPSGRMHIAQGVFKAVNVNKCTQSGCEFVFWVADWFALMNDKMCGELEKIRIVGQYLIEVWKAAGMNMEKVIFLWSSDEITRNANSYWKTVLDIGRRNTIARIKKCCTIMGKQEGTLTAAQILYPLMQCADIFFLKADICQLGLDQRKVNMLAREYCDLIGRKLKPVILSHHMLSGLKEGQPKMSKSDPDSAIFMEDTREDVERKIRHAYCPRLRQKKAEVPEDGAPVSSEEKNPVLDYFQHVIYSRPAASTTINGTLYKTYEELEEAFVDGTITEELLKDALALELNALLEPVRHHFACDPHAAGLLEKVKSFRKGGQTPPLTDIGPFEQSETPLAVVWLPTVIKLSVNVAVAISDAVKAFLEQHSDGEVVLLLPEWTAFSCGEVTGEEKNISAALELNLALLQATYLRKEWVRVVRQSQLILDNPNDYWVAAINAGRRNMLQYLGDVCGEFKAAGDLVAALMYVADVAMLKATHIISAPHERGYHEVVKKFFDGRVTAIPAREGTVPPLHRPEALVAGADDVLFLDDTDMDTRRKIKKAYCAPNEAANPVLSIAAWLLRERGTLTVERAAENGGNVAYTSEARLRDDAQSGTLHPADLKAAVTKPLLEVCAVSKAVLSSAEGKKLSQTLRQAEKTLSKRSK
Description: Trypanosoma cruzi tyrosyl tRNA synthetase (TcYRS) _High Tyrosine SOP. Note: in the data most compounds retested in dose-response had high values. It is filed as functional. The settings on record: 30 µM.

Assay [8] has as its target T4, Tyrosyl-tRNA synthetase, putative (Trypanosoma cruzi (strain CL Brener)). Description: Trypanosoma cruzi tyrosyl tRNA synthetase (TcYRS) SOP. The settings on record: 30 µM. In kind it is functional.
Assay [9] has as its target Chromo domain-containing protein 1 (Saccharomyces cerevisiae (strain ATCC 204508 / S288c) (Baker's yeast)) (UniProt P32657). Description: ScCHD-1 Enzyme Inhibition Assay. Note: in the data most compounds retested in dose-response had high values. The following applies: 30 µM. It is filed as functional.

For some of these results: Potency and affinity values are given separately.

Protein translocase subunit SecA (Escherichia coli (strain K12)), sequence (P10408 whole entry): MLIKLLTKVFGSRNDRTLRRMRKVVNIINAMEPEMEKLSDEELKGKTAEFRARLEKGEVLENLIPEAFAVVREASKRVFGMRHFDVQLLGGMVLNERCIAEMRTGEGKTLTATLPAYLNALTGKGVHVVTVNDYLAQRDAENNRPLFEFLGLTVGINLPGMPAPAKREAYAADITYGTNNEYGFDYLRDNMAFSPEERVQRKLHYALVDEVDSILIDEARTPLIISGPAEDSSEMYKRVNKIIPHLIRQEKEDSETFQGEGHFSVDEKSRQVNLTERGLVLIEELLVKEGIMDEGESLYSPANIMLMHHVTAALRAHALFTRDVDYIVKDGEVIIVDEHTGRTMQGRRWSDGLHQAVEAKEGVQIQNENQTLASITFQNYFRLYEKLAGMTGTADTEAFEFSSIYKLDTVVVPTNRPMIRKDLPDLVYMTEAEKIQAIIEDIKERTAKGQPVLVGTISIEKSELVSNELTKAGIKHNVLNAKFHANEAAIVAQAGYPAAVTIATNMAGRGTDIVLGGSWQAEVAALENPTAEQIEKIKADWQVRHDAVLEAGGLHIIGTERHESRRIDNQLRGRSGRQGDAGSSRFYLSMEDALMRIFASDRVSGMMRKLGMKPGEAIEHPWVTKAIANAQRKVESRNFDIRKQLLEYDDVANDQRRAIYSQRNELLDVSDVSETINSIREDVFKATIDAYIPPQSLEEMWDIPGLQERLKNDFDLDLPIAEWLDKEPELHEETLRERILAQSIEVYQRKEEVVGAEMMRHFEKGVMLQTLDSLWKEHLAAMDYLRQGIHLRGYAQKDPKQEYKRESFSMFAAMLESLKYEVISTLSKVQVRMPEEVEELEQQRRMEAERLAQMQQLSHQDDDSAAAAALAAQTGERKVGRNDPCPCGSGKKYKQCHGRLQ
Sialic acid-binding Ig-like lectin 9 (Homo sapiens), sequence (Q9Y336 whole entry): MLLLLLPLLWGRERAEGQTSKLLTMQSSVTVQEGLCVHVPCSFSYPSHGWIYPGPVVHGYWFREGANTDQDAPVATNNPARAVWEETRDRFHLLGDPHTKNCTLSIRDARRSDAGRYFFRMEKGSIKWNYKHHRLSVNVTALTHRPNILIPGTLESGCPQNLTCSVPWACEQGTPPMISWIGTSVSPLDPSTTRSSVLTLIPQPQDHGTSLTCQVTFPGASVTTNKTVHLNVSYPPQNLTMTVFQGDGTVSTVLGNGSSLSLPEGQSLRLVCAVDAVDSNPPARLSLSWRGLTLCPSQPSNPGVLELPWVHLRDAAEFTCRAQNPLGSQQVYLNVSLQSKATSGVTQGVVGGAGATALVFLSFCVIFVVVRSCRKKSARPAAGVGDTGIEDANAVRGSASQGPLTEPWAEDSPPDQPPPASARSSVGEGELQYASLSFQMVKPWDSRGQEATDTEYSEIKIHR
Chromo domain-containing protein 1 (Saccharomyces cerevisiae (strain ATCC 204508 / S288c) (Baker's yeast)), sequence (P32657 whole entry, the tested form may be a part): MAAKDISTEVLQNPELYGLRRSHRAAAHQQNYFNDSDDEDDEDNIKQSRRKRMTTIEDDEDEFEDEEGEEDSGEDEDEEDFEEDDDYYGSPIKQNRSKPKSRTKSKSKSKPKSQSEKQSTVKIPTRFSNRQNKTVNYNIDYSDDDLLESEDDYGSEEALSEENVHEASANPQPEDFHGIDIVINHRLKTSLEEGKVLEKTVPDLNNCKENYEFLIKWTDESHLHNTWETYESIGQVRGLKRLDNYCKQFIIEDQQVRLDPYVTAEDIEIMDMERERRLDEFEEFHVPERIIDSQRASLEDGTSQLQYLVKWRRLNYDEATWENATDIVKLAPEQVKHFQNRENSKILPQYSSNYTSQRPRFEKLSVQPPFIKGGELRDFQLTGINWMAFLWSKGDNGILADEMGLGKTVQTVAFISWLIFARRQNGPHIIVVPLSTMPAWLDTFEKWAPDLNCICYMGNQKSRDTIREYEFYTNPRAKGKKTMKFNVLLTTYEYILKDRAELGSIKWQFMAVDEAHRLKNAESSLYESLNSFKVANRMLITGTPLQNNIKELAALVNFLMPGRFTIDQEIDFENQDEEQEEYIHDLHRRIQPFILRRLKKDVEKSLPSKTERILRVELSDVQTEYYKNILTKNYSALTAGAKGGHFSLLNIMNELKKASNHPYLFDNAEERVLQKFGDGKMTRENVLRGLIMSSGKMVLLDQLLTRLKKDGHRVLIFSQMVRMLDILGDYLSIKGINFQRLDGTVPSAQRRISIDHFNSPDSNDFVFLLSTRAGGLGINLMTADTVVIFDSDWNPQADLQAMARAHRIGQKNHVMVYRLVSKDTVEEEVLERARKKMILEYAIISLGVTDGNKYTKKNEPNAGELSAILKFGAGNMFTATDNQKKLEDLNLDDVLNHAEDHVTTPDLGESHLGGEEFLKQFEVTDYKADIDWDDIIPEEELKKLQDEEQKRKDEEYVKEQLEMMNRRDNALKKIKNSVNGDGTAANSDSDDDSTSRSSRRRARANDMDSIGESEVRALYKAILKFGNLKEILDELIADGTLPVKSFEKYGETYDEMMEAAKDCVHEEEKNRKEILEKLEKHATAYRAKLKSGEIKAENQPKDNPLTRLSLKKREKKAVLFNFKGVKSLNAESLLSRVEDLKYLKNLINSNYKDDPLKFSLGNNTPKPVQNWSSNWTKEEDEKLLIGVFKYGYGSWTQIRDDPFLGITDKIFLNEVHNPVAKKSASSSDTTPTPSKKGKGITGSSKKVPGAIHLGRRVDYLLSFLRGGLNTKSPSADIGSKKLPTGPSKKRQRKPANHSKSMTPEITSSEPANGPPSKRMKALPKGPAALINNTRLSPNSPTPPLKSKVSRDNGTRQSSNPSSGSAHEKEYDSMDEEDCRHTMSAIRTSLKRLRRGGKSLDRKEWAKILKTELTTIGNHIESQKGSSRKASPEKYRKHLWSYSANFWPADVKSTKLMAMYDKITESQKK

In the case of `Cc1nc2n(n1)CC(NCc1cc(Cl)c3c(c1)OCCCO3)CC2` (stereo not drawn), the Percent Effect was -6.19% in assay [1]; 15.8% in [2]; -7.14% in assay [3]; 11.4% in [4]; 5.51% in the assay on Trypanosoma cruzi; -1.44% in assay [5]. The Percent Effect is 6.01% in assay [6]; 6.53% in the assay filed under Homo sapiens; 6.4% in assay [7]; 25.9% in [8]; -3.53% in assay [9].
For the compound `Cc1nc(N2CC[C@@H](NC(=O)c3cnccn3)[C@H](O)C2)c2ccsc2n1`, the Percent Effect is 0.273% in assay [1]; 8.11% in [2]; -4.4% in assay [3]; 15.3% in assay [4]; 2.7% in the assay with Trypanosoma cruzi; 3.33% in [5]. For the same compound, the Percent Effect is 2.41% in [6]; 46.9% in the assay filed under Homo sapiens; 5.82% in [7]; 19.5% in assay [8]; -3.51% in assay [9].
With `O=C(c1cncc(N2CCC(O)(CO)CC2)n1)N1CCCC1`, the Percent Effect in assay [1] was -4.63%; in assay [2], 5.33%; in assay [3], -3.65%; in assay [4] it was 8.86%; in the assay with Trypanosoma cruzi it was 6.72%; in [5], 0%. The Percent Effect was 16.9% in [6]; -11.2% in the assay listed under Homo sapiens; 9.29% in [7]; 18.5% in assay [8]; -7.99% in assay [9].
In the case of `Cc1cc(-c2cnn(CCNC(=O)C3CCCO3)c2C2CC2)on1` (stereo not drawn), the Percent Effect in assay [1] is -5.64%; in assay [2], 4.05%; in [3] it was 12%; in assay [4] it was 8.12%; in the assay on Trypanosoma cruzi, 5.34%; in assay [5] it was 0.232%. The Percent Effect in assay [6] is 3.59%; in the assay filed under Homo sapiens, 0.87%; in [7], 2.15%; in assay [8] it was 11.7%; in assay [9], 0.889%.
For the compound `CCc1nc(CN(C)C2CCN(CCn3cc(C#N)cn3)C2)no1` (stereo not drawn), the Percent Effect is 1.6% in assay [1]; 13.5% in assay [2]; -2.36% in assay [3]; -1.05% in assay [4]; -7.64% in the assay with Trypanosoma cruzi; -13.6% in assay [5]. Further, the Percent Effect in assay [6] was 17.5%; in the assay filed under Homo sapiens it was 23.4%; in [7], 4.43%; in assay [8], 6.17%; in [9], -5.98%.
Regarding `CCc1cc(NCC(O)CN2CCCCC2)n2ncnc2n1` (stereo not drawn), the Percent Effect was -4.14% in assay [1]; 7.89% in [2]; 2.69% in [3]; 4.78% in assay [4]; 1.27% with Trypanosoma cruzi; -2.37% in assay [5]. The Percent Effect in [6] is 15.2%; in the assay filed under Homo sapiens it was 3.03%; in assay [7] it was 4.25%; in assay [8], 13%; in assay [9] it was -4.78%.
`CNc1cccc(C2CCCN(C(=O)c3ccncc3)C2)n1` (stereo not drawn): the Percent Effect in assay [1] is -4.49%; in assay [2], 6.76%; in assay [3], 12.2%; in [4], 0.305%; in the assay with Trypanosoma cruzi, 4.74%; in [5] it was -0.232%. For the same compound, the Percent Effect in assay [6] is 8.27%; in the assay filed under Homo sapiens, -2.26%; in assay [7] it was 6.45%; in assay [8], 11.7%; in [9], -14.3%.
For `O=C1CC(N(C(=O)c2ccc3c(c2)CCC3)C2CC2)C(=O)N1` (stereo not drawn), the Percent Effect in assay [1] was -3.91%; in assay [2] it was 7.59%; in assay [3] it was -5.04%; in [4], -3.45%; in the assay on Trypanosoma cruzi, -8.21%; in assay [5], 4.18%. Moreover, the Percent Effect was 5.98% in assay [6]; 25.8% in the assay listed under Homo sapiens; -0.493% in [7]; 1.27% in assay [8]; -6.63% in assay [9].

For the origin of these results see ChEMBL document CHEMBL3988442, “University of Dundee, Small-Polar-MMV Screening Library” (2021).
